# Data taken from PubChem BioAssay AID1159580 (chemical genetic matrix, 2015).
# Among all 5,500 compounds or so, about 2,000 (36%) were called active. Roughly 18% stayed inconclusive and do not appear here. The list shows a part of the results. A number with no mark means an inactive call. Cut-off read from the data, not from the text of the source: active = normalized growth mostly below about 0.91 (no sharp cut-off); inconclusive = no clear call, values can overlap the other calls; inactive = mostly above about 0.92.
# Assay: chemical genetic growth profiling, strain panel (AID 1159580);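 note: tested at 20 µM; growth read once vehicle control cultures reached saturation at 30 °C; 1 = growth at the plate median or of vehicle wells; lower values mean less growth of the strain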
# Conditions: S. cerevisiae deletion strains, growth OD
smiles,measurement,setting,value
Cc1nccc2c1[nH]c1ccccc12,normalized growth,"locus YAL013W, strain DEP1, hits give low values",1.01
same,normalized growth,"locus YAL021C, strain ccr4, hits give low values",0.956
same,normalized growth,"locus YAL026C, strain drs2, hits give low values",0.975
same,normalized growth,"locus YAL030W, strain snc1, hits give low values",0.992
same,normalized growth,"locus YAL040C, strain CLN3, hits give low values",1.11
same,normalized growth,"locus YBL061C, strain skt5, hits give low values",0.975
same,normalized growth,"locus YBR009C, strain hhf1, hits give low values",0.971
same,normalized growth,"locus YBR023C, strain chs3, hits give low values",0.974
same,normalized growth,"locus YBR171W, strain sec66, hits give low values",0.969
same,normalized growth,"locus YBR231C, strain swc5, hits give low values",0.972
same,normalized growth,"locus YBR279W, strain paf1, hits give low values",0.991
same,normalized growth,"locus YCL011C, strain gbp2, hits give low values",0.965
same,normalized growth,"locus YCL016C, strain dcc1, hits give low values",0.99
same,normalized growth,"locus YCL061C, strain MRC1 (second series), hits give low values",1.01
same,normalized growth,"locus YCL069W, strain vba3, hits give low values",0.977
same,normalized growth,"locus YCR088W, strain abp1, hits give low values",0.977
same,normalized growth,"locus YDL005C, strain med2, hits give low values",0.965
same,normalized growth,"locus YDL040C, strain nat1, hits give low values",0.983
same,normalized growth,"locus YDR001C, strain nth1, hits give low values",0.991
same,normalized growth,"locus YDR069C, strain doa4, hits give low values",0.941
same,normalized growth,"locus YDR137W, strain rgp1, hits give low values",0.967
same,normalized growth,"locus YDR159W, strain sac3, hits give low values",0.989
same,normalized growth,"locus YDR195W, strain ref2",1.03
same,normalized growth,"locus YDR297W, strain sur2, hits give low values",0.976
same,normalized growth,"locus YDR334W, strain swr1, hits give low values",0.971
same,normalized growth,"locus YDR335W, strain msn5, hits give low values",0.975
same,normalized growth,"locus YDR363W, strain ESC2, hits give low values",1
same,normalized growth,"locus YDR392W, strain spt3, hits give low values",0.963
same,normalized growth,"locus YEL003W, strain gim4, hits give low values",0.983
same,normalized growth,"locus YEL037C, strain rad23, hits give low values",0.983
same,normalized growth,"locus YEL061C, strain CIN8 (second series), hits give low values",0.944
same,normalized growth,"locus YER002W, strain NOP16, hits give low values",0.991
same,normalized growth,"locus YER015W, strain faa2, hits give low values",0.991
same,normalized growth,"locus YER016W, strain bim1, hits give low values",0.984
same,normalized growth,"locus YER111C, strain swi4, hits give low values",0.973
same,normalized growth,"locus YER155C, strain BEM2 (second series), hits give low values",0.954
same,normalized growth,"locus YFR010W, strain ubp6, hits give low values",0.955
same,normalized growth,"locus YGL167C, strain pmr1, hits give low values",0.996
same,normalized growth,"locus YGL173C, strain kem1, hits give low values",0.981
same,normalized growth,"locus YGL227W, strain vid30, hits give low values",0.976
same,normalized growth,"locus YGL240W, strain doc1, hits give low values",0.968
same,normalized growth,"locus YGL253W, strain hxk2, hits give low values",0.959
same,normalized growth,"locus YGR078C, strain PAC10, hits give low values",1.02
same,normalized growth,"locus YHR013C, strain ard1, hits give low values",0.951
same,normalized growth,"locus YHR027C, strain rpn1, hits give low values",0.996
same,normalized growth,"locus YHR030C, strain SLT2, hits give low values",1.05
same,normalized growth,"locus YHR079C, strain IRE1, hits give low values",1.06
same,normalized growth,"locus YHR142W, strain chs7, hits give low values",0.97
same,normalized growth,"locus YJL092W, strain hpr5, hits give low values",0.963
same,normalized growth,"locus YJL095W, strain BCK1 (second series), hits give low values",0.972
same,normalized growth,"locus YJL095W, strain BCK1, hits give low values",1.03
same,normalized growth,"locus YJL115W, strain asf1, hits give low values",0.975
same,normalized growth,"locus YJL129C, strain trk1, hits give low values",0.959
same,normalized growth,"locus YJL154C, strain vps35, hits give low values",0.981
same,normalized growth,"locus YJL164C, strain tpk1, hits give low values",0.993
same,normalized growth,"locus YJL166W, strain qcr8, hits give low values",0.972
same,normalized growth,"locus YJL187C, strain SWE1, hits give low values",0.962
same,normalized growth,"locus YJR066W, strain TOR1, hits give low values",0.972
same,normalized growth,"locus YKL160W, strain elf1, hits give low values",0.995
same,normalized growth,"locus YKR026C, strain gcn3, hits give low values",0.983
same,normalized growth,"locus YKR091W, strain srl3, hits give low values",0.973
same,normalized growth,"locus YLL001W, strain dnm1, hits give low values",0.977
same,normalized growth,"locus YLL026W, hits give low values",0.999
same,normalized growth,"locus YLL041C, strain sdh2, hits give low values",0.979
same,normalized growth,"locus YLR027C, strain aat2, hits give low values",0.995
same,normalized growth,"locus YLR113W, strain HOG1, hits give low values",1.04
same,normalized growth,"locus YLR221C, strain rsa3, hits give low values",0.971
same,normalized growth,"locus YLR258W, strain gsy2, hits give low values",0.991
same,normalized growth,"locus YLR262C, strain YPT6 (second series), hits give low values",0.956
same,normalized growth,"locus YLR320W, strain mms22, hits give low values",0.97
same,normalized growth,"locus YLR342W, strain FKS1, hits give low values",0.968
same,normalized growth,"locus YLR357W, strain rsc2, hits give low values",1.04
same,normalized growth,"locus YLR370C, strain arc18, hits give low values",0.968
same,normalized growth,"locus YLR384C, strain iki3, hits give low values",0.996
same,normalized growth,"locus YML120C, strain ndi1, hits give low values",0.982
same,normalized growth,"locus YMR058W, strain fet3, hits give low values",0.983
same,normalized growth,"locus YMR125W, strain sto1, hits give low values",1.02
same,normalized growth,"locus YMR129W, hits give low values",0.984
same,normalized growth,"locus YMR205C, strain PFK2, hits give low values",1.01
same,normalized growth,"locus YMR231W, strain pep5, hits give low values",0.977
same,normalized growth,"locus YMR307W, strain GAS1, hits give low values",1.01
same,normalized growth,"locus YNL071W, strain lat1, hits give low values",0.973
same,normalized growth,"locus YNL175C, strain NOP13, hits give low values",0.39 (active)
same,normalized growth,"locus YNL183C, strain NPR1, hits give low values",0.993
same,normalized growth,"locus YNL197C, strain WHI3, hits give low values",0.955
same,normalized growth,"locus YNL209W, strain ssb2, hits give low values",0.993
same,normalized growth,"locus YNL248C, strain rpa49, hits give low values",0.955
same,normalized growth,"locus YNL322C, strain KRE1 (second series), hits give low values",0.993
same,normalized growth,"locus YNL322C, strain KRE1, hits give low values",1.01
same,normalized growth,"locus YNR049C, strain mso1, hits give low values",0.976
same,normalized growth,"locus YOR001W, strain rrp6, hits give low values",0.943
same,normalized growth,"locus YOR070C, strain gyp1, hits give low values",0.98
same,normalized growth,"locus YOR080W, strain dia2, hits give low values",0.986
same,normalized growth,"locus YOR083W, strain WHI5 (second series), hits give low values",1.03
same,normalized growth,"locus YOR083W, strain WHI5, hits give low values",0.994
same,normalized growth,"locus YOR106W, strain vam3, hits give low values",0.958
same,normalized growth,"locus YOR231W, strain MKK1, hits give low values",1.06
same,normalized growth,"locus YOR265W, strain rbl2, hits give low values",0.972
same,normalized growth,"locus YOR270C, strain vph1, hits give low values",0.913
same,normalized growth,"locus YOR290C, strain snf2, hits give low values",0.994
same,normalized growth,"locus YPL051W, strain arl3, hits give low values",0.988
same,normalized growth,"locus YPL078C, strain atp4, hits give low values",0.972
same,normalized growth,"locus YPL106C, strain sse1, hits give low values",0.978
same,normalized growth,"locus YPL240C, strain hsp82, hits give low values",0.986
same,normalized growth,"locus YPL241C, strain CIN2, hits give low values",1.01
same,normalized growth,"locus YPL256C, strain CLN2, hits give low values",1.04
